Assay outcomes deposited in PubChem by several laboratories.
Shown are actives, neighbours in structure and some others; about 3.8% of the full set was active somewhere.
TIM10 inh: inhibits growth of TIM10 yeast strain; inhibition, % at 10 µM; S. cerevisiae TIM10 strain growth, BacTiter-Glo luminescence, 24 h; 1.4% of 330,000 active;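 active = inhibition of 40% or more at the single tested concentration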;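 also: wild-type TIM10 isogenic control strain grown at permissive 25 °C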
tim23-1 inh: tim23-1 yeast growth inhibition | S. cerevisiae tim23-1 growth, BacTiter-Glo luminescence, 24 h | inhibition, % at 20 µM | 1.3% of 330,000 active | AID 463212;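 active = growth inhibition of the mutant yeast at or above 50%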;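 also: temperature-sensitive mutant grown at 25 °C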
PfHsp90 yeast 2: growth inhibition of yeast expressing Plasmodium Hsp90; S. cerevisiae expressing PfHsp90, BacTiter-Glo ATP, 48 h; yeast lacking PDR1 and PDR3 efflux regulators; inhibition, % at 9.4 µM; 0.32% of 310,000 active;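 active = every replicate shows inhibition above about 80%, whatever the replicate mean, limit read from the data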
tim10-1 inh: growth inhibitors of tim10-1 mutant yeast. S. cerevisiae tim10-1 ts strain growth, BacTiter-Glo, 24 h. inhibition, % at 20 µM. 2.2% of 330,000 active;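 active = inhibition of at least 40%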;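 also: mutant grown at 25 °C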
B2AR ag: activates human beta-2 adrenergic receptor causing internalization; P07550; Am2.2-beta2AR cells, FAP receptor internalization, flow cytometry; response, % (no concentration beside the values); 0.43% of 340,000 active; AID 504454;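 active = response above a set limit, near 3 SD of response in nonfluorescent compounds, cut at about 42% in these data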
Target sequence (P07550 whole entry, looked up): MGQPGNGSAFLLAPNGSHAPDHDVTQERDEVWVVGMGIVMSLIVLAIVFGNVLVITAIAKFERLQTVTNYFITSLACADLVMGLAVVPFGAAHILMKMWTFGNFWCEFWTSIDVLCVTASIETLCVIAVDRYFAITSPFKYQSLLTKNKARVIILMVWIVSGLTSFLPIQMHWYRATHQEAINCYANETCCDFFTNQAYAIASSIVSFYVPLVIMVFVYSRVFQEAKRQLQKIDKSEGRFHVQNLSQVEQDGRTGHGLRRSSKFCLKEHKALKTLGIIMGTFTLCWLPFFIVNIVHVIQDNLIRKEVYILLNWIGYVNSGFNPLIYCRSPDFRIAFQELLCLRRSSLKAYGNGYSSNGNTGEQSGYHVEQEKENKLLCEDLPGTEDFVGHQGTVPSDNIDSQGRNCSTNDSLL
Beta2AR ag CP1: agonists of human beta-2 adrenergic receptor. shares compounds with B2AR ag. Am2.2-beta2AR cells, FAP surface receptor, flow cytometry; active compounds read low. percent response (surface receptor), % at 10 µM. 25% of 1,100 active. AID 540358;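 active = surface receptor percent response at or below 58%, roughly 3 SD from nonfluorescent compounds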
B2AR FAP counter: counter-screen for beta-2AR agonists: fluorescence in Am2.2 cells | shares compounds with B2AR ag | FAP fluorogen flow cytometry, fluorescence counterscreen; active compounds read low | 1,100 tested, under 10 active | calls only at 10 µM;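 active = percent response below a set limit in fluorescence channel 1 and below 50% in channel 8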
Numbers stand for hits; – = inactive; · = no result given.

SMILES | TIM10 inh | tim23-1 inh | PfHsp90 yeast 2 | tim10-1 inh | B2AR ag | Beta2AR ag CP1 | B2AR FAP counter
Cn1nc(C(F)(F)F)c2cc(NC(=O)OCc3ccc(C(C)(C)C)cc3)sc21 | – | – | – | – | – | · | ·
O=C1OCCC1(c1ccccc1)c1ccccc1 | – | – | – | – | – | · | ·
COc1ccc(NC2c3ncccc3C(=O)N2Cc2cccs2)cc1 (centres undefined) | – | – | – | – | – | · | ·
NS(=O)(=O)c1ccc(CCNS(=O)(=O)Cc2ccc(Cl)cc2)cc1 | – | – | – | – | – | · | ·
CCCn1c(SCC(N)=O)nc2c(c1=O)C1(CCCC1)Cc1ccccc1-2 | – | – | – | – | – | · | ·
COc1ccc(C(CCNCc2ccc(OC)c(OC)c2)c2ccc(F)cc2)cc1 (centres undefined) | – | – | – | – | – | – | –
Cc1ccc2nc(C)cc(C(=O)OCC(=O)c3ccc(Cl)c([N+](=O)[O-])c3)c2c1 | – | – | – | – | 53 | – | –
Cc1c(CN2CCC(CO)(Cc3cccc(C(F)(F)F)c3)CC2)c2ccccc2n1C | – | – | – | – | 46 | – | –
CCN1CCN(c2ccc(S(=O)(=O)N3CCCCC3)cc2NC(=O)c2cc3ccccc3o2)CC1 | – | – | · | – | 48 | – | –
CC(=O)N1c2cc3ccccc3cc2N(C(C)=O)c2cc3ccccc3cc21 | · | · | – | · | – | · | ·
O=C(Nc1ccc2snnc2c1)N1CCSCC1 | – | – | · | – | – | · | ·
O=C(CN1CCOCC1)N1CCN(c2nnc(-c3ccccc3)c3ccccc23)CC1 | – | – | – | – | 69 | – | –
CC1(C)Cc2c(c(-c3ccco3)nc3sc4c(NCCO)ncnc4c23)CO1 | – | – | – | – | 100 | 16 | –
O=Cc1ccc(-c2cccc(C(=O)O)c2)o1 | – | – | – | – | – | · | ·
Nc1cc(N)nc(SCc2cc([N+](=O)[O-])cc3c2OCOC3)n1 | – | – | – | – | 55 | 10.0 | –
CCOc1ccc(C(=O)N2CCc3ccccc32)cc1OCC | – | – | – | – | – | · | ·
COc1cccc(NC(=O)C(c2ccccc2)N2CCCCC2)c1 (centres undefined) | – | – | – | – | – | – | –
O=[N+]([O-])c1cccc(-c2nc(-c3ccccc3)c(-c3cccs3)[nH]2)c1 | – | – | – | – | 50 | – | –
CCOC(=O)c1[nH]ncc1CN1CCCC(C(=O)c2ccc(OC)c(OC)c2)C1 (centres undefined) | – | – | – | – | 47 | – | –
Cc1cccc(OCc2n(CC(=O)OC3CC(C)CCC3C(C)C)c3ccccc3[n+]2C)c1 (centres undefined) | – | – | – | – | – | – | –
CCOc1cc(/C=N/Nc2ccccc2Cl)ccc1OCC(=O)O | · | · | – | · | – | · | ·
CCOC(=O)CS(=O)(=O)CC(=O)Nc1ccc([N+](=O)[O-])cc1OC | – | – | – | – | 86 | – | –
O=C(O)C(C=C(Cl)Cl)N1CCOCC1 (centres undefined) | · | · | · | · | – | · | ·
Cn1cnc([N+](=O)[O-])c1S(=O)(=O)c1cccc(Cl)c1 | – | – | – | – | – | · | ·
S=C(Nc1ccccn1)Nc1ccccc1Cl | – | – | – | – | – | · | ·
SMILES | TIM10 inh | tim23-1 inh | PfHsp90 yeast 2 | tim10-1 inh | B2AR ag | Beta2AR ag CP1 | B2AR FAP counter
COCCNC(=S)N/N=C(\C)c1ccc(Cl)s1 | – | – | – | – | – | – | –
COc1cc2nc(N3CCN(C(=O)C4COc5ccccc5O4)CC3)nc(N)c2cc1OC (centres undefined) | – | – | – | – | – | – | –
O=C(COc1ccc(S(=O)(=O)N2CCOCC2)cc1)Nc1ccccc1F | – | – | – | – | – | – | –
CCOCCCNC(=O)c1cc(-c2cccnc2)nc2ccc(S(=O)(=O)N3CCC(C)CC3)cc12 | – | – | – | – | 59 | 57 | –
O=C(Nc1ccccc1N1CCCC1)c1cc(=O)[nH]c2ccccc12 | – | – | · | – | – | · | ·
c1cc2c(cc1C1CCCCC1)c1c3n2CCCNC3CCC1 (centres undefined) | – | – | – | – | 44 | – | –
